# Compound activity: PubChem BioAssay, several laboratories
# Jurkat NFkB inh: inhibitors of induced NF-kB luciferase reporter, primary screen, TCR NF-kB activation inhibitor project, cell-based, luminescence, uHTS | Jurkat, PMA/ionomycin-induced NF-kB luciferase reporter | inhibition, % at 4 µM | hit rate 0.53% among 330,000; in the data active = inhibition above about 50%
# 697 NFkB inh: inhibitors of PMA/ionomycin-induced NF-kB reporter, 697 cells, primary screen, B-cell NF-kB inhibitor project, cell-based, luminescence, uHTS | inhibition, % at 4 µM | hit rate 0.33% among 330,000 | 697 B-cell NF-kB luciferase reporter, 16 h; in the data active = inhibition above about 35%
# H9c2 TAG inh: inhibitors of triacylglycerol accumulation, primary screen, cell-based, uHTS, fluorescence, H9c2; H9c2 cells, Nile Red lipid (TAG) fluorescence; cells loaded with 200 µM oleic acid; inhibition, % at 12.5 µM; hit rate 0.66% among 230,000;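 active = pattern-corrected inhibition of lipid staining of at least 50% with the nuclear-stain viability signal not falling by more than 50%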;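 note: 0% = DMSO wells and 100% = triacsin C control wells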
# Gli-Sufu antag: Gli-Sufu pathway antagonists, primary screen, luciferase luminescence, Sufu-KO-LIGHT cells, uHTS; hit rate 0.74% among 340,000; AID 588413, 2011; inhibition, % at 5 µM; Sufu-KO-LIGHT fibroblasts, Gli luciferase reporter luminescence;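 active = inhibition above about 55%, limit read from the data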;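 note: 0% = DMSO-treated cells and 100% = wells with medium but no cells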
# Shn3 3UTR inh: reduction of Shn3 3'UTR firefly luciferase signal, primary screen, Schnurri-3 inhibitor project, cell-based, Clone20 osteoblasts, set 2. hit rate 0.52% among 360,000. inhibition, % at 12.5 µM. Clone20 osteoblast Shn3 3'UTR firefly luciferase, 24 h;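 active = mean inhibition of at least 75% with every replicate also reaching 75%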;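 note: 0% = median of neutral control wells and 100% = pilot-screen positive control compound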
# aSyn UTR inh: MLPCN primary screen, SNCA 5' untranslated region; inhibition, % (tested at 7.5 µM); hit rate 0.82% among 300,000; alpha-synuclein 5'UTR reporter, inhibitor activity; in the data active = inhibition above about 60%;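 note: H4 neuroglioblastoma cells stably carrying SNCA 5'UTR luciferase fusion; 0% = DMSO wells and 100% = positive control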
# Gli antag conf: Gli-SUFU pathway antagonists, confirmation, single concentration, luciferase luminescence, Sufu-KO-LIGHT cells. shares compounds with Gli-Sufu antag. Gli luciferase reporter. inhibition, % at 5 µM. hit rate 40% among 2,500. AID 602428, 2012;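 active = mean inhibition at 5 µM reaching about 45%, limit read from the data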;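 note: plate controls were DMSO-treated cells for no effect and wells lacking cells for full effect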
# Gli cytotox: cytotoxicity in Sufu-KO-LIGHT cells, confirmation, cytotoxicity control for Gli-SUFU antagonist project, cell-based, ATP luminescence, single concentration | shares compounds with Gli-Sufu antag | cytotoxicity, % at 5 µM | hit rate 32% among 2,500;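 active = mean cytotoxicity at 5 µM above about 25%, limit read from the data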;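 note: cells exposed to compound overnight for roughly 16 to 18 hours; plate controls were DMSO wells with cells for no effect and medium without cells for full effect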
# Wnt3a cs: Wnt3a reporter signal inhibition, confirmation, counter-screen for Gli-SUFU antagonist project, Wnt-LIGHT cells, luminescence, single concentration; shares compounds with Gli-Sufu antag; Wnt3a-driven luciferase reporter; inhibition, % at 6.25 µM; hit rate 20% among 2,500; AID 651995, 2013;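 active = mean inhibition above about 25%, limit read from the data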
# The depositor's hits bear a star; nt = not tested or not shown. Shown are actives, neighbours in structure and some others; about 2.3% of the full set was active somewhere.
SMILES,Jurkat NFkB inh,697 NFkB inh,H9c2 TAG inh,Gli-Sufu antag,Shn3 3UTR inh,aSyn UTR inh,Gli antag conf,Gli cytotox,Wnt3a cs
O=C(CN(C(=O)c1csnn1)c1ccc(Cl)cc1)NCc1ccc2c(c1)OCO2,-10,-6,nt,53,-12,-1,2,5,-12
COc1ccc(CNC(=O)C2CCN(S(=O)(=O)N3CCC4(CC3)OCCO4)CC2)c(OC)c1,-19,-25,nt,99*,-20,5,3,-12,-23
Cc1ccc(C)n1CCN1CCN(C(=O)CC#N)CC1,3,4,-6,-5,-14,8,nt,nt,nt
COc1ccc(C(C(=O)NC2CCCCC2)N(C(=O)Cc2c[nH]c3ccccc23)c2ccc(NC(C)=O)cc2)cc1OC (stereo not drawn),-4,-15,nt,4,1,13,nt,nt,nt
CSC1=C(C#N)C(c2ccc(C)s2)CC(=O)N1 (stereo not drawn),8,13,nt,12,-20,-1,nt,nt,nt
CC[n+]1c(/C=C/Nc2ccccc2)sc2ccccc21,-5,16,-55,68*,92*,-83,81*,37*,30*
CC(O)[C@H]1CN=C(N)N1CCc1cc(C(F)(F)F)cc(C(F)(F)F)c1 (stereo partly drawn),-5,8,14,-1,-1,-9,nt,nt,nt
CCCCC(=O)Nc1ccc(C(=O)NNC(=S)NC(=O)c2cccs2)cc1,7,8,nt,-4,3,-45,nt,nt,nt
Cc1ccc(C(C#N)c2ccc3c(C(F)(F)F)cc(C(F)(F)F)nc3n2)cc1 (stereo not drawn),3,-22,23,53,62,3,59*,15,52*
CCC(=O)N1CCc2cc(OC)c(OC)cc2C1COc1ccc(C(=O)OC)cc1 (stereo not drawn),16,3,nt,3,12,17,nt,nt,nt
COc1cccc(C(=O)NC(C)c2cccc3ccccc23)c1OC (stereo not drawn),11,0,nt,-2,16,5,nt,nt,nt
CCCc1c(CC)c(=N)c2ccccc2n1C,-8,-49,nt,51,20,6,59*,24,1
COc1ccccc1CN(Cc1nc2ccccc2c(=O)[nH]1)S(=O)(=O)c1ccc(C)cc1,-7,-2,nt,53,6,17,40,7,-2
CCn1c(N2CCN(CC(=O)Nc3cccc(C)c3C)CC2)nc2ccccc21,5,-17,15,18,5,10,nt,nt,nt
CCOC(=O)N1CCN(C(=O)CCCCCn2c(=S)[nH]c3ccsc3c2=O)CC1,-5,14,-2,69*,-3,10,27,2,26*
COc1ccc(Cc2nnc(NC(=O)c3ccccc3F)s2)cc1OC,10,-12,-5,3,-5,21,nt,nt,nt
CCOC(=O)c1sc2ccccc2c1OC(=O)c1ccccc1,-12,8,2,-2,2,-5,nt,nt,nt
CCSc1nnc([C@@H](NC(=O)OC(C)(C)C)C(C)C)o1,11,-10,12,9,15,-10,nt,nt,nt
CC(C)CCOC(=O)C[N+](C)(C)CCOC1CC2CCC1(C)C2(C)C (stereo not drawn),-1,2,1,77*,69,-9,73*,23,23
COc1ccc(C(c2c(O)nc(SC)n(C)c2=O)c2c(O)nc(SC)n(C)c2=O)cc1O,14,5,nt,0,-3,-6,nt,nt,nt
CCOC(=O)C1=C(C)N(c2ccccc2)C(=O)C1,-6,-11,nt,76*,-14,-32,24,11,6
O=[N+]([O-])c1cccc(N/N=C/c2cc([N+](=O)[O-])ccc2O)c1,-2,-11,nt,-26,-44,-70,nt,nt,nt
COc1ccc(C(=O)C2CCCN(C(=O)c3csc(C(C)=O)c3)C2)c(C)c1 (stereo not drawn),13,-6,nt,-1,-8,-15,nt,nt,nt
CC(C)c1ccc(-c2nc3ccccc3s2)cc1,45,-31,-8,64*,88*,98*,82*,73*,106*
S=C(NCCc1ccccc1)Nc1ccc(Cl)cc1Cl,5,-1,nt,65*,6,-52,13,10,-30
SMILES,Jurkat NFkB inh,697 NFkB inh,H9c2 TAG inh,Gli-Sufu antag,Shn3 3UTR inh,aSyn UTR inh,Gli antag conf,Gli cytotox,Wnt3a cs
CC(=O)Nc1cc(-c2nn(CC(=O)N3CCCCC3)c(=O)c3ccccc23)ccc1N1CCOCC1,-10,-28,nt,51,18,14,16,9,-25
Cc1c(C)n(C)c2ccc(C(=O)NCCCN3CCN(c4ccccc4F)CC3)cc12,-13,-68,nt,25,13,31,nt,nt,nt
CCCC(=O)N1CCN(c2ccc(NC(=O)c3ccc4c(c3)OCCO4)cc2)CC1,7,-8,nt,0,28,24,nt,nt,nt
O=C(Nc1ncccc1O)c1ccc(NS(=O)(=O)c2ccc3[nH]c(=O)[nH]c3c2)cc1,7,-33,-6,26,-18,nt,nt,nt,nt
COc1ccc(-c2oc(=O)c3cc(OC)c(OC)cc3c2/C=C/c2cccc([N+](=O)[O-])c2)cc1,-5,7,35,23,4,nt,nt,nt,nt
COc1cc(OC)cc(-c2c(C#Cc3ccsc3)c3cc(-c4ccc5[nH]ccc5c4)ccc3n2C)c1,-4,-19,nt,7,12,nt,nt,nt,nt
Clc1ccc(-c2nnc(CSc3nnc(-c4cccs4)n3Cc3ccccc3)o2)cc1,30,-13,nt,68*,76,-13,66*,32*,10
Cn1c(=O)c(C(=O)Nc2ncccc2O)c(O)c2ccccc21,-30,-91,-9,9,-39,-147,nt,nt,nt
O=C(N/N=C/c1ccc(F)cc1)c1sccc1OCc1ccc(F)cc1,47,-33,-7,-5,-11,-94,nt,nt,nt
C=C(C)CN=C1SC(C(=O)Nc2sc3c(c2C(=O)OC)CCC3)C(N)=C1C(N)=O (stereo not drawn),-10,-37,nt,4,-48,-4,nt,nt,nt
O=C(/C=C\c1ccccc1)Oc1cccc2cccnc12,6,3,1,33,13,-53,nt,nt,nt
CC(C)(C)OC(=O)N(Cc1ccccc1)Cc1cccc(OCc2cccc(NC(=O)C3CC3)c2)c1,nt,nt,0,9,54,nt,nt,nt,nt
O=C(CSc1nc(-c2ccccc2Cl)ns1)NCc1ccco1,7,-8,0,0,-18,-16,nt,nt,nt
